# Data reported in PubChem BioAssay (NCATS).
# Where “and” joins values, the source holds several entries; their conditions need not be identical. Identical values can stand only once. Inconclusive results are not listed. More than one record can exist for a structure, and the calls need not agree. Calls of active or inactive are those of the source. Unless noted, the call rests on the fitted dose curve; in most records, active means well fitted curve in the direction sought with a large enough effect; inconclusive means small, poorly fitted or top-dose-only effect, or another doubt; inactive means no such curve, though single readings can be large; an effect the other way counts as inactive or inconclusive.
# Assays:
# [1] = S16 Schwann cell viability assay (CellTiter-Glo assay) (AID 624031);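 further: native untransfected S16 rat Schwann cells; cellular ATP luminescence as a viability measure; plate controls were DMSO-treated cells for no effect and cell-free wells for full effect; nearly all actives have a fitted effect of over 70% in size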
# Procedure, shortened: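 Following overnight culture in 10% FBS DMEM, parental S16 rat Schwann cells are dosed for 24 h at 37 °C. Viability is read as CellTiter-Glo luminescence and expressed as % activity relative to DMSO (0%) and no-cell wells.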
# [2] = S16 Schwann cell PMP22 intronic element beta-lactamase assay (AID 624044; calls by dose curve; further: nearly all actives have a fitted effect of over 15% in size; further: potency means the concentration at half of the fitted maximal effect)
# Procedure, shortened: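 Rat S16 Schwann cells with beta-Lac driven by a PMP22 intronic element, compound-treated 24 h at 37 °C. LiveBLAzer FRET B/G read: 460 nm normalized to potassium clavulanate vs DMSO; 535 nm FRET as viability; concentration-effect curves classified.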
# [3] = Cytotoxicity counterscreen for NFkB agonists and antagonists (AID 624476);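 further: cells exposed to compound for 48 hours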; further: potency means the concentration at half of the fitted maximal effect
# [4] = qHTS Assay for Identification of Small Molecule Antagonists for NFkB Signaling Pathway. (AID 624479; calls by dose curve;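 further: pathway stimulated with TNF alpha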; further: potency means the concentration at half of the fitted maximal effect)
# [5] = S16 Schwann cell PMP22 intronic element firefly luciferase assay (AID 624032); further: potency means the concentration at half of the fitted maximal effect; nearly all actives have a fitted effect of over 30% in size
# Procedure, shortened: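 Rat S16 Schwann cells stably carrying a PMP22 intronic element-driven Fluc reporter were seeded overnight, then exposed to compounds for 24 h at 37 °C. Luminescence was normalized to PTC124 (positive control) and DMSO (0% activity).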
# [6] = Cell Proliferation Assay against the TMD8 Cell Line (AID 651645); details: TMD8 DLBCL cell line proliferation/viability; at 46.1 µM (top of the series);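 further: cells exposed to compound for 48 h before reading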
# Procedure, shortened: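 Viability by CellTiter-Glo after 48 h compound exposure of 500 log-phase TMD8 cells per well (RPMI, 5% FBS). Percent activity scaled between DMSO (100%) and 9.2 uM final bortezomib (0%).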
# [7] = Cell Proliferation Assay against the HBL1 Cell Line (AID 651646); details: HBL1 DLBCL cells; at 46.1 µM (top of the series);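 further: cells exposed to compound for 48 h before reading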
# Procedure, shortened: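 500 log-phase HBL1 cells per well in phenol red-free RPMI with 5% FBS were treated with compounds for 48 h at 37 °C, 5% CO2. Viability was read by CellTiter-Glo luminescence, normalized to DMSO (100%) and 9.2 uM bortezomib final (0%).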
# [8] = Cell Proliferation Assay against the TMD8 Cell Line (Caspase readout at 16 hrs) (AID 651712); further: potency means the concentration at half of the fitted maximal effect
# Procedure, shortened: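 TMD8 cells (500/well) in phenol-red-free RPMI with glutamine, 5% FBS, were exposed to compounds for 16 h at 37 °C. Caspase 3/7 activation was read by Caspase-Glo luminescence; percent activity normalised to DMSO (0%) and 9.2 uM bortezomib final (100%).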
# [9] = Cell Proliferation Assay against the TMD8 Cell Line (Caspase readout at 8 hrs) (AID 651713); further: potency means the concentration at half of the fitted maximal effect
# Procedure, shortened: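 TMD8 cells in RPMI plus 5% FBS were treated with compound for 8 h at 37C. Caspase 3/7 activation was read by Caspase-Glo luminescence. Percent activity was scaled from DMSO (0%) to 9.2 uM bortezomib final (100%).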
# [10] = qHTS Assay for Identification of Small Molecule Agonists for NFkB Signaling Pathway. (AID 624478); further: 0% is about no effect
# Procedure, shortened: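 NFkB-bla ME-180 cells carry a beta-lactamase reporter. They received compound plus TNF alpha at 10 pM final (its EC50) for 5 h at 37 C. Reporter activity was read as 460/530 nm emission ratio after 2 h LiveBLAzer substrate loading.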
# [11] = qHTS assay for small molecule agonists of the antioxidant response element (ARE) signaling pathway (AID 651741; active means well fitted activation curve with a large enough effect in the signal ratio; the % refers to the signal ratio; further: potency means the concentration at half of the fitted maximal effect; on activation: % of control where 0% means no effect)
# Procedure, shortened: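 Compounds in DMSO are pinned onto HepG2 ARE-bla cells (2,000/well) that were preincubated 5 h; plates stay 16 h at 37 C, then beta-lactamase activity is detected with LiveBLAzer B/G substrate by fluorescence.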
# [12] = qHTS assay for small molecule activators of the p53 signaling pathway (AID 651743; active means well fitted activation curve with a large enough effect in the signal ratio, not every such curve was filed as active; the % refers to the signal ratio; further: % of control where 0% means no effect); details: HCT-116 p53RE-bla, beta-lactamase FRET ratio, 16 h; stronger effect = higher value
# Procedure, shortened: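 Cell-based beta-lactamase reporter (p53 response elements, HCT-116 background). After a 5-hour preincubation, cells received compound for 16 hours at 37 C; substrate development ran 2 hours at room temperature.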
# [13] = qHTS assay for small molecule activators of the nuclear factor-kappa B (NF-kB) signaling pathway (AID 651749; active means well fitted activation curve with a large enough effect in the signal ratio; the % refers to the signal ratio; further: % of control where 0% means no effect); details: NF-kB-bla ME-180 cells, beta-lactamase FRET ratio, 16 h; stronger effect = higher value
# Procedure, shortened: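 Screening used 2,000 ME-180 reporter cells per well exposed to pinned compound (23 nL) or DMSO; after 16 hr at 37C, beta-lactamase expression under NF-kB control was assessed through FRET.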
# [14] = qHTS assay for small molecule disruptors of the mitochondrial membrane potential - 1 hr assay (AID 651754; calls by dose curve; further: on the % scale 0 is the no-effect control and ±100 the full control effect; nearly all actives have a fitted effect of over 35% in size)
# Procedure, shortened: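 HepG2 cells, attached overnight, were exposed to compound for 1 hr at 37C, then stained 30 min with a potentiometric dye. Ratio of red aggregate (590nm) to green monomer (535nm) fluorescence reports membrane potential; collapse shifts signal toward green.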
# [15] = qHTS assay for small molecule disruptors of the mitochondrial membrane potential - 5 hr assay (AID 651755; calls by dose curve; further: on the % scale 0 is the no-effect control and ±100 the full control effect; nearly all actives have a fitted effect of over 40% in size)
# Procedure, shortened: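 HepG2 cells, attached overnight at 37C, were exposed to compound or DMSO for 5 hr at 37C, 5% CO2. Mito-MPS dye was then added for 30 min, and fluorescence read at 490/535 nm (monomers) and 540/590 nm (aggregates).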
compound,measurement,setting,value
Cc1cc2nc3c(=O)[nH]c(=O)nc-3n(CC(O)C(O)C(O)CO)c2cc1C (configuration not stated),outcome,[1],inactive
same,Potency,[2],inactive
O=C1CN2Cc3c(ccc(Cl)c3Cl)N=C2N1,Potency,[3],inactive
same,Potency,[4],inactive
Fc1ccc(C(c2ccc(F)cc2)N2CCN(CC=Cc3ccccc3)CC2)cc1,Potency,[2],inactive
COc1c(C)c2c(c(O)c1CC=C(C)CCC(=O)OCCN1CCOCC1)C(=O)OC2,Potency,[5],5.1 µM (active)
same,Potency,[2],2.82 µM (active)
CCCCc1ccc(NS(=O)(=O)c2ccc(C)c(C(=O)N3CCN(c4cccc(C)c4C)CC3)c2)cc1,Potency,[3],20.9 µM (active)
same,Potency,[4],16.8 µM (active)
same,viability (% of control),[6],9.89%
same,"viability, percent of control",[7],6.19%
same,Potency,[8],20.9 µM (active)
C[C@@H](O[C@H]1OCCN(Cc2n[nH]c(=O)[nH]2)[C@@H]1c1ccc(F)cc1)c1cc(C(F)(F)F)cc(C(F)(F)F)c1,Potency,[3],29.6 µM (active)
same,Potency,[4],23.7 µM (active)
NS(=O)(=O)c1cc(Cl)c(Cl)c(S(N)(=O)=O)c1,outcome,[1],inactive
CCC(=O)N1CCN(c2ccc(-n3c(=O)ccc4cnc5ccc(-c6cnc7ccccc7c6)cc5c43)cc2C(F)(F)F)CC1,Potency,[3],13.2 µM (active)
same,Potency,[4],5.3 µM (active)
same,viability (% of control),[6],3.32%
same,"viability, percent of control",[7],4.82%
same,Potency,[8],18.7 µM (active)
same,Potency,[9],inactive
CCN(CC)CCCCNc1nc2cc(Cl)c(Cl)cc2nc1-c1ccc(-c2cccs2)s1,Potency,[4],11.9 µM (active)
same,viability (% of control),[6],1.61%
same,"viability, percent of control",[7],1.92%
same,Potency,[8],inactive
Cc1cccc(Nc2nc(N[C@@H]3CCCC[C@H]3N)ncc2C(N)=O)c1,Potency,[3],inactive
same,viability (% of control),[6],2.81%
same,"viability, percent of control",[7],2.69%
same,Potency,[9],inactive
O=C(O)c1ccc(O)c2ncc(N3CCOCC3)cc12,Potency,[3],inactive
same,Potency,[4],inactive
same,viability (% of control),[6],77.1%
same,"viability, percent of control",[7],74%
same,Potency,[8],inactive
same,Potency,[9],inactive
CCc1cc(-c2n[nH]c(C)c2-c2ccc3c(c2)OCCO3)c(O)cc1O,Potency,[4],3.75 µM (active)
same,viability (% of control),[6],38.2%
same,"viability, percent of control",[7],34.6%
same,Potency,[8],23.5 µM (active)
Cc1cc2c(cc1C1(c3ccc(C(=O)O)cn3)CC1)C(C)(C)CCC2(C)C,outcome,[10],inactive
same,viability (% of control),[6],79.3%
same,"viability, percent of control",[7],48.2%
same,Potency,[8],inactive
same,Potency,[9],inactive
NC(=O)c1ccc(N(C(N)=O)c2c(F)cccc2F)nc1-c1ccc(F)cc1F,Potency,[3],inactive
same,Potency,[4],inactive
same,viability (% of control),[6],81.2%
same,"viability, percent of control",[7],110%
same,Potency,[8],inactive
same,Potency,[9],inactive
COc1c(C)cnc(Cn2cnc3c(Cl)nc(N)nc32)c1C,Potency,[3],inactive
same,Potency,[4],0.0211 µM (active)
same,viability (% of control),[6],13.8%
same,"viability, percent of control",[7],59.9%
same,Potency,[9],inactive
O=C(Nc1ccc(OC(F)(F)F)cc1)c1sccc1NCc1ccnc2ccccc12,Potency,[3],33.2 µM (active)
same,viability (% of control),[6],9.29%
same,"viability, percent of control",[7],26%
same,Potency,[8],inactive
CN(C)CCN(C)C(=O)c1ccc(NC(=O)Nc2ccc(-c3nc(N4CCOCC4)c4ccn(CC(F)(F)F)c4n3)cc2)cc1,Potency,[3],4.18 µM (active)
same,viability (% of control),[6],0.807%
same,"viability, percent of control",[7],1.25%
same,Potency,[9],29.6 µM (active)
CC(=O)Nc1cccc(-n2c(=O)n(C3CC3)c(=O)c3c(Nc4ccc(I)cc4F)n(C)c(=O)c(C)c32)c1,viability (% of control),[6],0.993%
same,"viability, percent of control",[7],6.64%
CC(C)C[C@@H](C(=O)N[C@H](C(=O)OC1CCCC1)c1ccccc1)[C@H](O)C(=O)NO,Potency,[3],inactive
same,Potency,[4],inactive
same,viability (% of control),[6],4.45%
same,"viability, percent of control",[7],6.68%
same,Potency,[9],inactive
Cc1nn(Cc2ccccc2Cl)c(C)c1CN(C)CC(O)COc1ccc(Cl)cc1 (configuration not stated),Potency,[3],inactive
same,Potency,[4],inactive
same,viability (% of control),[6],9.51%
same,"viability, percent of control",[7],2.62%
same,Potency,[9],inactive
CN1C(=O)C(Cc2c[nH]c3ccccc23)NC1=S (configuration not stated),Potency,[3],inactive
same,Potency,[4],inactive
same,viability (% of control),[6],80.6%
same,"viability, percent of control",[7],98.6%
same,Potency,[8],inactive
same,Potency,[9],inactive
O=C(Nc1cccc(Cl)c1)Nc1ncc(CCNc2ncnc3ccsc23)s1,Potency,[4],23.7 µM (active)
same,viability (% of control),[6],1.73%
same,"viability, percent of control",[7],2.32%
same,Potency,[8],inactive
same,Potency,[9],inactive
C[C@@H]1C[C@H]2[C@@H]3CCC4=CC(=O)C=C[C@]4(C)[C@@]3(F)[C@@H](O)C[C@]2(C)[C@@]1(O)C(=O)CO,Potency,[11],42.2 µM (active) and inactive
same,activation,[12],-3.68% (inactive) and -5.63% (inactive)
same,activation,[13],-2.02% (inactive) and -1.92% (inactive)
same,outcome,[14],inactive
same,outcome,[15],inactive
CC(C)(C)c1[nH]cnc1C=c1[nH]c(=O)c(=Cc2ccccc2)[nH]c1=O,viability (% of control),[6],1.63%
same,"viability, percent of control",[7],7.81%
CC1=C[C@@H]2[C@@H]([C@@H](O)C[C@@]3(C)[C@H]2C[C@@H](C)[C@]3(O)C(=O)CO)[C@@]2(C)Cc3cnn(-c4ccccc4)c3C=C12,viability (% of control),[6],0.486%
same,"viability, percent of control",[7],2.33%
CC(C)C[C@H](NC(=O)c1cc2ccccc2s1)C(=O)N1CCN(C(=O)[C@H](CO)NS(=O)(=O)c2ccc(Cl)cc2Cl)CC1,Potency,[3],inactive
same,viability (% of control),[6],-0.483%
same,"viability, percent of control",[7],3.69%
CC(=O)NCCC(=O)N[C@@H](CCC(N)=O)C(=O)N[C@@H](CO)C(=O)N[C@@H](CCC(N)=O)C(=O)N[C@@H](CCC(N)=O)C(=O)N[C@H](C(=O)N[C@@H](Cc1ccccc1)C(=O)N[C@]1(C)CCCCCCC=CCCC[C@@](C)(C(=O)N[C@@H](CCC(N)=O)C(=O)N[C@@H](CC(N)=O)C(N)=O)NC(=O)[C@H](CC(C)C)NC(=O)[C@H](CC(C)C)NC(=O)[C@@H](CCCNC(=N)N)NC(=O)[C@H](Cc2c[nH]c3ccccc23)NC(=O)[C@H](CC(C)C)NC(=O)[C@H](CC(N)=O)NC1=O)[C@H](C)O,viability (% of control),[6],22.4%
same,"viability, percent of control",[7],3.58%
same,Potency,[8],inactive
CCC=CC[C@H]1C(=O)CC[C@@H]1CC(=O)OC,Potency,[3],inactive
same,Potency,[4],inactive
same,viability (% of control),[6],114%
same,"viability, percent of control",[7],109%
same,Potency,[8],inactive
same,Potency,[9],inactive
Cc1c(C(=O)Nc2ccc(N3C[C@@H](C)O[C@@H](C)C3)nc2)cccc1-c1ccc(OC(F)(F)F)cc1,viability (% of control),[6],48.4%
same,"viability, percent of control",[7],32.3%
CCOC(=O)[C@@H](N)CCC(=O)N[C@@H](CSCc1ccccc1)C(=O)N[C@@H](C(=O)OCC)c1ccccc1,Potency,[3],inactive
same,viability (% of control),[6],62.4%
same,"viability, percent of control",[7],89.4%
